Bioassay records from PubChem.
Sampled rows, rich in hits. Any-hit rate of the full collection: about 4%.
TWEAK-Fn14 inh = inhibitors of TWEAK-Fn14 signaling, primary screen, luciferase reporter cells, uHTS; 360,000 compounds, 2% hits; inhibition, % at 10 µM; AID 1159606, 2016; TWEAK-stimulated Fn14 reporter cells, luciferase luminescence, 8 h; in the data active = inhibition above about 50%
TRPM1 prom inh = inhibitors of MITF-dependent TRPM1 promoter reporter, primary screen, cell-based, SK-MEL-5, single point, luciferase. SK-MEL-5 TRPM1 promoter luciferase, 24 h. inhibition, % at 12.5 µM. 330,000 compounds, 0.83% hits. AID 488899, 2010;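 active = mean inhibition across replicates of 60% or more, whatever share of single replicates reaches that level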
Peg3 promoter = Peg3 promoter-driven luciferase inhibitors, primary screen, cell-based, HeLa, luciferase luminescence; HeLa PEG-Prom luciferase reporter, overnight; inhibition, % at 20 µM; 360,000 compounds, 1.7% hits; AID 588405, 2011;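 active = inhibition of at least 50% at 20 µM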
LMP1 NFkB inh = EBV LMP1-driven NF-kappaB luciferase reporter inhibitors, primary screen, cell-based, luminescence, single point; 350,000 compounds, 0.69% hits; LMP1-induced NF-kappaB luciferase reporter cells; inhibition, % at 12.5 µM; in the data active = inhibition above about 41%;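 also: 0% = neutral control wells and 100% = reference inhibitor control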
HIF-2a block = HIF-2a reporter inhibitors, primary screen, luminescence, 786-0 RCC cells; AID 624352, 2012; 786-0 RCC cells HIF-2a reporter, luciferase luminescence, overnight; inhibition, % at 18.8 µM; 360,000 compounds, 0.72% hits;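 active = inhibition of the luminescence signal of 40% or more relative to plate controls, in a single-dose primary screen at 18.75 µM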
TROY signal inh = inhibitors of TROY-driven NF-kB signaling, primary screen, Q293 LMP1-TROYcd cells, NF-kB luciferase, uHTS | 360,000 compounds, 0.98% hits | Q293 LMP1-TROYcd NF-kB luciferase reporter, 4 h | inhibition, % at 10 µM;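 active = compounds whose plate-normalised and pattern-corrected inhibition of the luciferase reporter signal at the single screening dose is 50% or more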
Starred values were filed as active, the others as inactive; / = no result shown.

SMILES	TWEAK-Fn14 inh	TRPM1 prom inh	Peg3 promoter	LMP1 NFkB inh	HIF-2a block	TROY signal inh
O=C1N/C(=C/c2cccn2-c2ccc(F)cc2)C(=O)N1Cc1ccccc1F	74.9*	8.0	15.6	0.0	3.0	-27.4
O=C(/C=C/c1cccc(Cl)c1Cl)OCC(=O)N1CCOCC1	-17.4	-15.6	-26.4	4.5	-2.4	-65.7
C=CCn1c(SCC(C)=O)nc2scc(-c3ccco3)c2c1=O	38.3	-7.2	10.7	-5.4	7.7	-5.0
Cc1c(NS(=O)(=O)c2cc(C(=O)NCc3ccco3)cc(Cl)c2Cl)c(=O)n(-c2ccccc2)n1C	23.8	8.3	-4.7	0.4	0.7	11.9
O=C1CC(C(=O)N2CCCc3ccccc32)CN1c1ccc(Cl)cc1 (stereo not given)	20.9	-4.7	-0.2	1.7	-28.0	6.9
C=CCn1c(SC(F)F)nc2scc(-c3ccco3)c2c1=O	25.9	26.7	74.0*	-38.4	-8.2	-7.4
CC(C)CC(=O)Nc1ccc(-c2cn3ccsc3n2)cc1	9.5	-73.9	-134.2	-1.6	-163.1	19.3
Cc1cc(C)cc(NC(=O)/C(C#N)=C/c2cn(CC(=O)NCc3ccco3)c3ccccc23)c1	-52.6	83.9*	74.5*	-2.5	14.0	29.0
Cc1ccc(C2=NOC(=O)/C2=C\C=C\c2ccccc2)cc1	-22.4	95.6*	106.0*	13.0	23.9	33.7
O=C(COC(=O)c1ccc(S(=O)(=O)NCc2ccco2)cc1)Nc1ccc(Cl)cn1	21.7	-7.5	4.2	59.0*	20.5	-4.0
COc1ccc(Nc2oc(COc3ccc(C)cc3)nc2C#N)cc1	69.2*	2.7	9.3	19.8	-4.8	-2.7
C=CCNC(=O)c1c(Br)cnn1-c1ccc(C)cc1	-8.1	-31.3	-250.7	-23.6	-241.7	-48.9
CC(OC(=O)C1CCCCC1)c1nc2ccccc2[nH]1 (stereo not given)	58.9*	-0.4	12.3	12.6	12.1	-6.8
O=C(Cn1c(=O)oc2ccccc21)Nc1ccc(F)cc1	20.4	4.1	0.4	-21.5	9.9	12.0
Nc1ccc(C(=O)Nc2cccc3ncccc23)cc1	6.4	3.4	11.1	1.2	9.6	-7.5
COc1ccc(C(C#N)=C2C=C(Cl)C(=NO)C=C2Cl)cc1	75.0*	/	-15.2	5.0	-126.4	41.5
CC(=O)c1ccc(N2CCN(C(=O)c3cc(S(=O)(=O)N4CCOCC4)ccc3C)CC2)cc1	9.8	-0.8	-4.9	-5.2	7.6	20.4
Clc1ccc(-c2csc(=Nc3cccnc3)n2CCCn2ccnc2)cc1Cl	66.0*	-0.8	3.3	30.0	33.9	45.6
O=c1cc(CSc2nnc(-c3cccs3)n2Cc2ccccc2)nc2sc3ccccc3n12	52.6*	20.8	8.9	2.9	-11.2	45.2
CCc1noc(C)c1C(=O)OCC(=O)NCc1ccccc1OC	2.1	-3.1	-5.8	-3.1	1.5	3.1
CCN(c1ccccc1)S(=O)(=O)c1cc(C(=O)Nc2ccc(Br)cc2)ccc1F	78.4*	31.1	14.1	5.8	-18.9	40.6
O=C1N/C(=C/c2cccn2-c2ccccc2)C(=O)N1Cc1ccc(F)cc1	0.8	15.9	12.1	16.5	8.1	0.2
C#CCNC(=O)C(C)c1ncc(C(F)(F)F)cc1Cl (stereo not given)	1.0	6.6	1.9	8.3	6.2	-5.0
CCCCCCSc1cccc(-c2nc3ccccn3c2NCc2ccccc2)c1	-10.8	-4.2	73.7*	-1.6	-131.5	-31.5
COc1cc(C(=O)N2CCC(NC(=O)C(Cc3ccccc3)NC(C)=O)CC2)cc(OC)c1OC (stereo not given)	29.3	-1.9	57.8*	5.7	7.1	-25.9
SMILES	TWEAK-Fn14 inh	TRPM1 prom inh	Peg3 promoter	LMP1 NFkB inh	HIF-2a block	TROY signal inh
O=C(Nc1ccc(C(=O)O)cc1)Nc1ccc([N+](=O)[O-])cc1	16.7	15.0	12.7	-3.0	11.7	12.2
Cc1cc(C)c2nc(NNC(=O)c3cc(-c4cccs4)nc4ccccc34)sc2c1	35.7	29.2	51.7*	16.4	2.0	12.3
CC1=C(C(=O)N(C(C)C)C(C)C)CC(CC(=O)NCc2ccco2)C(=O)N1Cc1ccc(C(C)(C)C)cc1 (stereo not given)	-5.1	/	9.7	/	10.0	6.6
O=C1C(=Cc2ccc(F)cc2)CCc2ccccc21	70.1*	/	/	/	-155.2	26.7
CC(=O)Nc1nc2c(s1)CCc1ccccc1-2	57.2*	13.0	-41.4	-3.6	-44.6	-15.5
Cc1cc(-c2nc3cc(F)ccc3s2)ccc1N	75.2*	-11.3	-112.0	11.3	-44.0	34.2
O=C(c1ccccc1)c1ccccc1N1C(=O)C=CC1=O	-6.2	42.7	104.3*	34.7	25.0	-1.2
O=C(C[n+]1cccc(CO)c1)Nc1nc2ccccc2s1	-8.0	3.2	-8.3	-2.5	5.3	66.6*
CC(=O)N1c2ccc(S(=O)(=O)NCC3CCC(C(=O)Nc4cccc(C)n4)CC3)cc2CC1C (stereo not given)	58.8*	39.0	11.1	22.0	9.5	22.1
O=S(=O)(NC1CC2CCC1C2)c1ccc(Br)cc1 (stereo not given)	14.3	-14.0	22.4	3.4	27.1	-2.6
O=C(O)c1ccccc1NC(c1ccccc1)c1ccc2cccnc2c1O (stereo not given)	-19.5	3.7	40.6	16.2	16.2	-1.6
O=C(NCCCNC(=O)c1ccc(-c2cc(Cl)ccc2Cl)o1)c1cnccn1	-10.9	1.2	13.4	-0.6	-11.3	-23.1
CCCN1/C(=C(\C#N)C2=NS(=O)(=O)c3ccccc32)N(C)c2ccccc21	18.3	-4.0	6.3	-2.6	12.3	0.0
COC(=O)c1ccc(-c2ccc(C(c3c(C)[nH][nH]c3=O)c3c(C)[nH][nH]c3=O)o2)cc1	55.7*	42.8	-47.5	-0.9	-24.7	13.0
CCCCn1cnc2c(sc3nc4c(cc32)CSC(C)(C)C4)c1=O	31.0	-41.4	-312.8	-51.9	-145.0	37.8
N#Cc1ccccc1Sc1ccccc1C(=O)OCC(=O)NC12CC3CC(CC(C3)C1)C2	62.8*	-0.9	1.6	15.7	14.9	34.9
Cc1ccc(C(=O)NCC(=O)Nc2ncccc2C)s1	3.3	7.6	-12.0	3.0	-1.2	-4.6
O=C(Nc1ccccc1C(=O)NCCc1ccccc1)c1cnccn1	-38.7	-31.0	-96.5	-8.1	-133.0	-23.4
CC(=O)Nc1cccc(-c2ccnc3c2CC(C)(C(=O)NCc2ccncc2)O3)c1 (stereo not given)	14.4	/	11.1	/	13.6	3.8
Cn1cc(C(=O)c2ccc(Cl)cc2Cl)cc1C(=O)N/N=C(\N)COc1ccc(Cl)cc1Cl	57.4*	37.5	44.9	24.7	17.2	19.4
O=C(c1noc2c1CCCCC2)N1CCOCC1	-14.4	8.0	-4.8	-12.2	1.6	-1.6
